Measurements as given in PubChem BioAssay AID1159569 (Broad Institute, 2015).
Measured potencies and affinities stand elsewhere. Results filed as inconclusive are left out. Activity calls are given as the source filed them. The rule behind the calls is not given here.

Test: HepG2 cell cytotoxicity, dose response, cytotoxicity control, plate reader, dry powder samples (AID 1159569)
Details: HepG2 cytotoxicity counterscreen; series mostly up to 50 µM

Structure (SMILES)	outcome
CCCC#Cc1ccc([C@H]2[C@@H](CO)N(C(=O)C3CCCCC3)[C@H]2C#N)cc1	inactive
C[C@@H]1CN([C@H](C)CO)C(=O)c2cccc(NC(=O)c3ccc(-c4nccs4)cc3)c2O[C@H]1CN(C)Cc1ccc(C(F)(F)F)cc1	inactive
COc1ccc(C#Cc2ccc3c(c2)O[C@@H](CN(C)C(=O)Nc2cccc(OC)c2)[C@H](C)CN([C@H](C)CO)S3(=O)=O)cc1	inactive
COc1ccc(NC(=O)N(C)C[C@@H]2Oc3cc(-c4ccc(C)cc4)ccc3S(=O)(=O)N([C@H](C)CO)C[C@@H]2C)cc1	inactive
COc1ccc2c3c([nH]c2c1)[C@H](CO)N(S(=O)(=O)c1ccc(C)cc1)CC31CCN(C(=O)Cc2cccnc2)CC1	inactive
C[C@@H]1CN([C@@H](C)CO)C(=O)c2cccc(NC(=O)Nc3ccccc3)c2O[C@@H]1CN(C)C(=O)Nc1ccc(F)cc1	inactive
C[C@@H]1CN([C@H](C)CO)C(=O)c2cccc(NC(=O)Nc3cccc4ccccc34)c2O[C@@H]1CN(C)C(=O)Nc1ccc(C(F)(F)F)cc1	inactive
C[C@@H]1CN([C@@H](C)CO)C(=O)c2cccc(NC(=O)c3ccc(-c4nccs4)cc3)c2O[C@H]1CN(C)Cc1ccc(Cl)c(Cl)c1	inactive
Cc1nc(N2[C@H](CO)[C@H](c3ccccc3)[C@H]2CNCC2CCCC2)sc1C	inactive
C[C@@H]1CN([C@H](C)CO)C(=O)c2cccc(NC(=O)c3nc4ccccc4s3)c2O[C@H]1CN(C)C(=O)Nc1ccc(C(F)(F)F)cc1	inactive
C[C@@H]1CN([C@H](C)CO)C(=O)c2cc(C#CCc3ccccc3)cnc2O[C@H]1CN(C)C(=O)C1CCC1	inactive
COc1ccc(NC(=O)N(C)C[C@H]2Oc3c(NC(=O)Nc4ccccc4)cccc3C(=O)N([C@@H](C)CO)C[C@H]2C)cc1	inactive
COc1cccc(S(=O)(=O)N(C)C[C@@H]2Oc3ncc(C#Cc4ccc(OC)c(OC)c4)cc3C(=O)N([C@H](C)CO)C[C@@H]2C)c1	inactive
CC(C)(C)S(=O)N1Cc2cc(C(=O)NCc3ccc4c(c3)OCO4)nc(-c3cccc(-c4cc5ccccc5o4)c3)c2[C@H]1CCO (stereo not given in full)	inactive
CC(C)(C)[S@@](=O)N1Cc2cc(C(=O)N[C@@H]3CCN(Cc4ccccc4)C3)nc(-c3cccc(-c4cccnc4)c3)c2[C@H]1CCO	inactive
COc1cccc(CN2CC3(CCN(Cc4ccccn4)CC3)c3c([nH]c4cc(OC)ccc34)[C@@H]2CO)c1	inactive
COc1ccc2c3c(n(C)c2c1)[C@@H](CO)N(C(=O)c1ccccc1)CC31CCN(C(=O)c2ccccc2)CC1	inactive
OC[C@H]1[C@@H](c2ccc(-c3cccnc3)cc2)[C@@H]2CN(CC3CC3)CCCCN12	inactive
O=C(C1CCCC1)N1CC(=O)N2[C@H](CO)[C@H](c3ccc(-c4cccnc4)cc3)[C@H]2C1	inactive
COc1ccc2c3c([nH]c2c1)[C@H](CO)NCC31CCN(C(=O)Nc2ccc3c(c2)OCO3)CC1	inactive
COc1ccc(S(=O)(=O)Nc2ccc3c(c2)CC(=O)N([C@H](C)CO)C[C@H](C)[C@H](CN(C)S(=O)(=O)c2ccc(C)cc2)O3)cc1	inactive
C/C=C/c1ccc([C@H]2[C@@H](C#N)N(C(=O)NC3CCCC3)[C@@H]2CO)cc1	inactive
O=C(c1ccc(F)cc1)N1CC(=O)N2[C@H](C1)[C@@H](c1ccc(-c3cccnc3)cc1)[C@@H]2CO	inactive
CCCNC(=O)N1[C@H](C#N)[C@H](c2ccc(C#Cc3cccc(F)c3)cc2)[C@H]1CO	inactive
Cc1ccc(-c2ccccc2[C@H]2[C@@H](C#N)N(C(=O)c3cccc(F)c3)[C@H]2CO)cc1	inactive
CCCc1cn(CC[C@@H]2CC[C@H](NS(=O)(=O)c3ccc(-c4ccccc4)cc3)[C@H](CO)O2)nn1	inactive
COc1ccc(NC(=O)N(C)C[C@@H]2Oc3c(NC(=O)c4nc5ccccc5s4)cccc3C(=O)N([C@@H](C)CO)C[C@H]2C)cc1	inactive
C/C=C/c1ccc2c(c1)[C@H]1[C@H](CCN1C(=O)c1ccc(F)cc1)[C@H](CO)N2	inactive
COc1ccc(C#Cc2ccc3c(c2)O[C@@H](CN(C)S(=O)(=O)c2ccccc2F)[C@@H](C)CN([C@H](C)CO)S3(=O)=O)cc1	inactive
COc1ccc(NC(=O)N2CCCCN3[C@H](CO)[C@H](c4ccc(C#Cc5ccccn5)cc4)[C@@H]3C2)cc1	inactive
